12-LOX inh = inhibitors of human 12S-lipoxygenase ALOX12. AID 1671190. purified 12hLO, xylenol orange hydroperoxide absorbance. Potency, µM (highest dose often 108 µM), for the others: at the top dose activity change, negative = inhibition, actives largely listed as inhibitors. hit rate 1.1% among 580,000; further: on the % scale 0 is the no-effect control and ±100 the full control effect
Target sequence (P18054 whole entry, looked up): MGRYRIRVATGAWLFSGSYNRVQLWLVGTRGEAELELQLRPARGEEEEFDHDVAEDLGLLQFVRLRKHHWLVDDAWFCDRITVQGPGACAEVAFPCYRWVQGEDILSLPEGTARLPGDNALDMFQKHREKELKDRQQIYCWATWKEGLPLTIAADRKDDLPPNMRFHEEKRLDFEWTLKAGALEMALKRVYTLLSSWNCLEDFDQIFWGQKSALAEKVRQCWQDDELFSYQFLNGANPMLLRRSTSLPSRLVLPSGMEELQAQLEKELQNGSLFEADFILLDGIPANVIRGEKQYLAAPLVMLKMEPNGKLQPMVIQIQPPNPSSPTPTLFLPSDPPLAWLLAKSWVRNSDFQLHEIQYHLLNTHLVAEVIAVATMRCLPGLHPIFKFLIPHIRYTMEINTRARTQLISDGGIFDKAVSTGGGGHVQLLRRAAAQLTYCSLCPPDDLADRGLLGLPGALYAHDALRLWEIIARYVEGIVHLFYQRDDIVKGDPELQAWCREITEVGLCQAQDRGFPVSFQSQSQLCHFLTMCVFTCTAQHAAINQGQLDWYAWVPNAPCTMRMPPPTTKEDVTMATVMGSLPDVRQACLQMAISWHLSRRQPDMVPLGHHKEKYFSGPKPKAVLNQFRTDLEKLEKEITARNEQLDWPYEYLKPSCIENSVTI
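Hydroperoxide product was detected by ferrous iron/xylenol orange as the 573 to 405 nm absorbance ratio. Arachidonic acid at 40 uM (final) was turned over for 30 min at room temperature by 150 nM human 12hLO, pH 7.0 Hepes buffer, after 15 min compound preincubation.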
TGFb inhibitor = inhibitors of TGF-b signaling; HepG2 CAGA-GFP TGF-b/SMAD3 reporter, GFP fluorescence, 18 h; TGF-beta stimulated, 500 pg/mL final; Potency, µM (top dose mostly 46.1 µM), for the others: at the highest dose activity, negative = inhibition, hits mostly inhibitors; hit rate 1.2% among 410,000; AID 588855; further: on the % scale 0 is the no-effect control and ±100 the full control effect; nearly all actives have a fitted effect of over 65% in size
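HEPG2 CAGA-GFP, 1000 cells/well; 2 h settle, 37 C; cpd via pin tool; TGF-b 500 pg/mL final; 18 h, 37 C; GFP imaging ex488/em500-530; %Activity normalised to -TGF-b and +DMSO controls; CRC fit, curve class.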
HepG2 tox-1 = counter-screen for TGF-b inhibitors: cytotoxicity in HepG2 cells; HepG2 CAGA-GFP viability, ATP luminescence, 18 h; Potency, µM (doses to about 46.1 µM), without a hit: at the top dose activity change, negative = cytotoxicity, hits mostly cytotoxic; hit rate 0.76% among 410,000
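CellTiter-Glo luminescence gave cytotoxicity after 18 hours at 37 degrees C. The cells were HepG2 CAGA-GFP in 1% FBS DMEM, stimulated with 500 pg/mL TGF-beta after compound addition. %Activity was normalised to no-cell wells (complete cell-killing) and DMSO (no toxicity), and curves were fitted and classified.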
S2 tox = reduces viability in counter-screen for ATXN expression inhibitors | S2 cells (HEK-293 line with an ATXN2-luciferase reporter) viability, CellTiter-Fluor protease fluorescence, 24 h | Potency, µM (top dose mostly 56.7 µM), actives largely listed as cytotoxic | hit rate 0.49% among 400,000; further: nearly all actives have a fitted effect of over 40% in size
ATXN2 expr inh = ATXN2 expression inhibition; HEK-293 ATXN2-luciferase reporter, luminescence, 24 h; Potency, µM (series often up to 57 µM), for inactives: at the highest dose activity change, negative = inhibition, hits mostly inhibitors; hit rate 0.72% among 360,000; further: on the % scale 0 is the no-effect control and ±100 the full control effect; nearly all actives have a fitted effect of over 55% in size
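ATXN2-luciferase reporter cells (luciferase flanked by upstream and downstream ATXN2 gene portions) were treated 24 h at 37 °C with compounds at up to 57 uM. SteadyGlo luminescence gave expression; GF-AFC fluorescence gave viability.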
TGFb CAGA inh = TGF-b pathway inhibition, cherry-pick retest. shares compounds with TGFb inhibitor. HepG2 CAGA-GFP TGF-b reporter, GFP fluorescence, 18 h; cells stimulated with TGF-beta, 500 pg/mL. Potency, µM (top dose mostly 46.1 µM), without a hit: top-dose activity, negative = inhibition, usual class: inhibitors. hit rate 63% among 1,600. AID 720534; further: on the % scale 0 is the no-effect control and ±100 the full control effect; nearly all actives have a fitted effect of over 65% in size
HepG2 tox-2 = counter-screen for TGF-b inhibitors: cytotoxicity in HepG2 cells; shares compounds with TGFb inhibitor; HepG2 CAGA-GFP viability, ATP luminescence, 18 h; cells stimulated with TGF-beta, 500 pg/mL; Potency, µM (highest dose often 46.1 µM), for inactives: at the top dose activity, negative = cytotoxicity, usual class: inhibitors; hit rate 27% among 1,600; AID 720535; further: on the % scale 0 is the no-effect control and ±100 the full control effect; nearly all actives have a fitted effect of over 70% in size
TGFb CCL64 inh = blocks TGF-b signaling in CCL64 reporter cells. CCL64 CAGA-GFP reporter, TGF-b stimulated, GFP fluorescence, 18 h. Potency, µM (top dose mostly 46.1 µM), without a hit: at the top dose activity, negative = inhibition, most hits filed as inhibitors. hit rate 41% among 1,600. shares compounds with TGFb inhibitor; further: nearly all actives have a fitted effect of over 65% in size
TGFb COP inh = blocks TGF-b signaling in HepG2 COP reporter; shares compounds with TGFb inhibitor; HepG2 COP-GFP TGF-b reporter, GFP fluorescence, 18 h; cells stimulated by added recombinant TGF-beta; Potency, µM (doses to about 46.1 µM), for the others: at the top dose activity, negative = inhibition, hits mostly inhibitors; hit rate 3% among 1,600; further: nearly all actives have a fitted effect of over 70% in size
Active calls of the source: *; [ ] = remark or other dose. This is a sample that favours compounds with a hit; in the whole collection about 2.7% have one here. The call rests on the fitted dose curve; in most records, active means well fitted curve in the direction sought with a large enough effect; inconclusive means small, poorly fitted or top-dose-only effect, or another doubt; inactive means no such curve, though single readings can be large; an effect the other way counts as inactive or inconclusive. Potency means the concentration at half of the fitted maximal effect.

O=C1C=CC2(C=C1)O[C@H](Cc1ccccc1)[C@@H](Cc1ccccc1)O2 was read as 12-LOX inh 0.1%, TGFb inhibitor 4.47µM*, HepG2 tox-1 -120.0%, S2 tox 2.99µM*, ATXN2 expr inh inconclusive, TGFb CAGA inh 3.26µM*, HepG2 tox-2 6.51µM*, TGFb CCL64 inh 1.03µM* and TGFb COP inh inconclusive.
`CNC(=S)N/N=C/C1=CCC2CC1C2(C)C` (centres undefined) gave 12-LOX inh inconclusive, TGFb inhibitor 1.12µM*, HepG2 tox-1 -13.9%, S2 tox inactive, ATXN2 expr inh -0.3%, TGFb CAGA inh inconclusive, HepG2 tox-2 -8.5%, TGFb CCL64 inh inconclusive and TGFb COP inh -10.2%.
`O=C(Cc1c(Cl)cccc1Cl)NC(c1cccs1)C1CC1` (centres undefined) gave 12-LOX inh 8.2%.
`CN(C)c1nc(N/N=C/c2ccccc2O)nc(Nc2ccc(F)cc2)n1` gave 12-LOX inh -10.9%, TGFb inhibitor 12.6µM*, HepG2 tox-1 -23.9%, S2 tox inactive, ATXN2 expr inh inconclusive, TGFb CAGA inh 14.6µM*, HepG2 tox-2 inconclusive, TGFb CCL64 inh inconclusive and TGFb COP inh -2.4%.
O=C(c1cc(-c2ccccc2Cl)nc2ccc(Br)cc12)N1CCN(c2ccccn2)CC1 was read as 12-LOX inh inconclusive, TGFb inhibitor inconclusive, HepG2 tox-1 -27.0%, S2 tox inconclusive, ATXN2 expr inh inconclusive, TGFb CAGA inh -29.9%, HepG2 tox-2 inconclusive, TGFb CCL64 inh inconclusive and TGFb COP inh 11.2%.
Cc1cccc(C)c1N(CC(O)Cn1c2ccccc2c2ccccc21)S(C)(=O)=O (centres undefined) was read as 12-LOX inh -19.2%, TGFb inhibitor 10µM*, HepG2 tox-1 -68.7%, S2 tox inconclusive, ATXN2 expr inh inconclusive, TGFb CAGA inh 23.1µM*, HepG2 tox-2 inconclusive, TGFb CCL64 inh 23.1µM* and TGFb COP inh 62.6%.
CCOC(=O)c1c(NC(=O)CN2CCCCC2)sc2c1CCN(C(=O)OCC)C2 was read as 12-LOX inh 18.0%, TGFb inhibitor 11.2µM*, HepG2 tox-1 -8.9%, S2 tox inconclusive, ATXN2 expr inh -28.6%, TGFb CAGA inh 13µM*, HepG2 tox-2 inconclusive, TGFb CCL64 inh 18.4µM* and TGFb COP inh 26.4%.
For O=C(C(c1ccccc1)N1CCN(C2CCS(=O)(=O)C2)CC1)N1CCOCC1 (centres undefined) the results were 12-LOX inh -14.9%.
For C=CCNc1ncnc2c1ncn2C1OC(CO)C(O)C1O (centres undefined) the results were 12-LOX inh 43.8%, TGFb inhibitor 10µM*, HepG2 tox-1 7.94µM*, S2 tox inactive, ATXN2 expr inh -6.5%, TGFb CAGA inh 10.3µM*, HepG2 tox-2 inconclusive, TGFb CCL64 inh -18.2% and TGFb COP inh 28.3%.
Screening Cc1ccc(N(CC(=O)NCCSCc2ccco2)S(=O)(=O)c2ccc(F)cc2)cc1 returned 12-LOX inh -10.1%, TGFb inhibitor -20.8%, HepG2 tox-1 3.8% and S2 tox inconclusive.
`CC1CCC(NC(=O)c2csc3c2CCCC3)CC1` (centres undefined) gave 12-LOX inh 5.2%.
Screening O[C@H]1CN(Cc2cccs2)[C@@H](c2ccccc2)C[C@@H]1n1cc(-c2ccc(F)cc2)nn1 returned 12-LOX inh -11.3%, TGFb inhibitor inconclusive, HepG2 tox-1 -46.8%, S2 tox inconclusive and ATXN2 expr inh inconclusive.
COc1ccc(C)cc1NC(=O)c1nc(-c2ccccc2)oc1C was read as 12-LOX inh 3.2%.
O=C(Cc1ccccc1)N(Cc1ccc2cc[nH]c2c1)C1CC1 was read as 12-LOX inh -9.9%.
COc1ccc(-c2nc(C3CC3)nc3c2CN(C(=O)c2ccccc2F)CC3)cc1 was read as 12-LOX inh 6.3%[6.33 µM].
`COc1ccc([C@H]2CC(=O)C=C(c3ccccc3)C2)cc1OC` gave 12-LOX inh -9.9%, TGFb inhibitor -12.1%, HepG2 tox-1 -20.8%, S2 tox inactive and ATXN2 expr inh -26.1%.
For O=[N+]([O-])c1cc2no[n+]([O-])c2cc1N1CCCCC1 the results were 12-LOX inh inconclusive, TGFb inhibitor 2.82µM*, HepG2 tox-1 5.5%, S2 tox 5.32µM*, ATXN2 expr inh 9.47µM*, TGFb CAGA inh 1.64µM*, HepG2 tox-2 6.51µM*, TGFb CCL64 inh 3.66µM* and TGFb COP inh inconclusive.
Cc1ccc2nc(-c3ccco3)c(CC3CCCCC3)n2c1 was read as TGFb inhibitor 10µM*, HepG2 tox-1 -32.1%, ATXN2 expr inh -35.7%, TGFb CAGA inh inconclusive, HepG2 tox-2 inconclusive, TGFb CCL64 inh 20.6µM* and TGFb COP inh 16.3%.
COc1ccc(C[C@@H]2OC3(C=CC(=O)C=C3)O[C@H]2Cc2ccc(OC)cc2)cc1 was read as TGFb inhibitor 2.82µM*, HepG2 tox-1 11.2µM*, ATXN2 expr inh inconclusive, TGFb CAGA inh 2.31µM*, HepG2 tox-2 2.59µM*, TGFb CCL64 inh 0.82µM* and TGFb COP inh inconclusive.

Screens from PubChem BioAssay.
